According to the supplement of paper PMC10981050:
Values joined by “and” are separate entries in the source; they are usually repeats but may differ in a detail not shown here. Equal entries are not always repeated. Structures can show the parent of a compound that is named as a salt.

Tests used:
Test in all cases: cell viability relative to vehicle control; higher = less cytotoxic
Details in all cases: 10 µM
K562 = tested on: K562
In short: (§1)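 CRISPR-edited SRSF2 P95 mutant and isogenic wild-type clones of four leukaemia lines were screened against Selleck bioactive, kinase and epigenetic probe libraries, with identity-inconsistent compounds removed. Compounds were acoustically dispensed into 384-well plates at a single 10 µM dose, with 2000 cells in 50 µL medium per well. After 48 h, supernatant was removed and CellTiter-Glo luminescence was read. Viability was expressed as percent of the on-plate DMSO vehicle control, analysed in Genedata Screener.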

MARIMO = tested on: MARIMO
In short: as §1

MOLM14 = tested on: MOLM14
In short: as §1

OCI-AML2 = tested on: OCI-AML2
In short: as §1

| SMILES | cell viability (K562; SRSF2 genotype: SRSF2 P95H/wt) | cell viability (K562; SRSF2 genotype: SRSF2 wt/wt) | cell viability (MARIMO; SRSF2 genotype: SRSF2 P95H/wt) | cell viability (MARIMO; SRSF2 genotype: SRSF2 wt/wt) | cell viability (MOLM14; SRSF2 genotype: SRSF2 P95H/wt) | cell viability (MOLM14; SRSF2 genotype: SRSF2 wt/wt) | cell viability (OCI-AML2; SRSF2 genotype: P95H/wt) | cell viability (OCI-AML2; SRSF2 genotype: wt/wt) |
| --- | --- | --- | --- | --- | --- | --- | --- | --- |
| O=C1CCc2c(ccc3ccccc23)O1 [Splitomicin] | 105% and 97% | 95.4% | 103% | 107% | 98.7% | 99.5% | 96.9% | 102% |
| CCN=C1N[C@@H]2[C@@H](O)[C@H](O)[C@@H](CO)O[C@@H]2S1 [Thiamet G] | 99.9% and 104% | 101% | 103% | 106% | 92.8% | 99.8% | 101% | 107% |
| O=c1[nH]c(=O)n([C@H]2C[C@H](O)[C@@H](CO)O2)cc1/C=C/Br [Brivudine] | 97.4% and 92% | 103% | 101% | 102% | 95.6% | 105% | 99.8% | 107% |
| O=C1CCC[C@@H]2[C@H]3CCC[N+]4([O-])CCC[C@@H](CN12)[C@@H]34 (stereo partly specified) [Oxymatrine (Matrine N-oxide)] | 105% and 96.8% | 99% | 101% | 98.9% | 100% | 98.2% | 97.7% | 96.5% |
| CCCC[C@@H](C=O)NC(=O)[C@H](CC(C)C)NC(=O)OCc1ccccc1 [Calpeptin] | 91.3% and 95.4% | 98.5% | 90.9% | 95.2% | 83.2% | 98.9% | 96.6% | 101% |
| Cc1ccc(-n2[nH]c(C)c(N=Nc3cccc(-c4cccc(C(=O)O)c4)c3O)c2=O)cc1C [Eltrombopag olamine] | 76% and 80.3% | 69.3% | 54.9% | 69% | 75.4% | 68.5% | 66.3% | 60.3% |
| CC[C@H]1OC(=O)[C@H](C)[C@@H](O[C@H]2C[C@@](C)(OC)[C@@H](O)[C@H](C)O2)[C@H](C)[C@@H](O[C@@H]2O[C@H](C)C[C@H](N(C)C)[C@H]2O)[C@](C)(O)C[C@@H](C)/C(=N\OCOCCOC)[C@H](C)[C@@H](O)[C@]1(C)O [Roxithromycin (Roxl-150)] | 104% and 106% | 94.9% | 103% | 105% | 101% | 100% | 93.6% | 105% |
| COC(=O)C1=C(C)NC(C)=C(C(=O)OCC(C)C)C1c1ccccc1[N+](=O)[O-] (stereo unspecified) [Nisoldipine] | 80.1% and 83.8% | 80.3% | 56.3% | 58.6% | 41.7% | 34.7% | 41.2% | 55.3% |
| COc1ccc(-c2coc3cc(O)cc(O)c3c2=O)cc1 [Biochanin A (4-Methylgenistein)] | 97.6% and 85.7% | 85.2% | 79.3% | 90% | 96.5% | 91.3% | 82.5% | 79.5% |
| C[C@H]1C[C@H]2[C@@H]3CCC4=CC(=O)C=C[C@]4(C)[C@H]3C(=O)C[C@]2(C)[C@@]1(O)C(=O)CO [Betapar (Meprednisone)] | 98.4% and 97.3% | 93% | 101% | 106% | 105% | 105% | 89% | 104% |
| CC(=O)O[C@H]1C[C@@]2(C)[C@@H](C[C@@H](O)[C@H]3[C@@]4(C)CC[C@@H](O)[C@@H](C)[C@@H]4CC[C@@]32C)/C1=C(\CCC=C(C)C)C(=O)O [Fusidate Sodium] | 101% and 95.3% | 102% | 102% | 104% | 102% | 100% | 94.7% | 108% |
| CS(=O)(=O)N1CCN(Cc2cc3nc(-c4cccc5[nH]ncc45)nc(N4CCOCC4)c3s2)CC1 [Pictilisib (GDC-0941)] | 88.3% and 97.1% | 94.5% | 64.3% | 57.8% | 55.9% | 64.6% | 48.5% | 55% |
| CC[C@H]1OC(=O)[C@@](C)(F)C(=O)[C@H](C)[C@@H](O[C@@H]2O[C@H](C)C[C@H](N(C)C)[C@H]2O)[C@](C)(OC)C[C@@H](C)C(=O)[C@H](C)[C@H]2N(CCCCn3cc(-c4cccc(N)c4)nn3)C(=O)O[C@]12C [Solithromycin] | 91% and 93.4% | 91.2% | 107% | 101% | 89.4% | 94.9% | 94.1% | 93.5% |
| NCCCCCNCC12CC3CC(CC(C3)C1)C2 [IEM 1754 dihydrobroMide] | 102% and 104% | 95% | 104% | 105% | 103% | 102% | 91.4% | 100% |
| CN1C(N)=N[C@](C)(c2cc(NC(=O)c3ccc(F)cn3)ccc2F)CS1(=O)=O [Verubecestat (MK-8931)] | 92.7% and 98.7% | 98.3% | 88.9% | 96.1% | 94.4% | 100% | 99.9% | 97.1% |
| CCN1CCN(Cc2ccc(-c3cc4c(N[C@H](C)c5ccccc5)ncnc4[nH]3)cc2)CC1 | 3.36% and 7.86% | 8.31% | 52.9% | 58.4% | 12.6% | 11.8% | 13.8% | 23% |
| O=C(Cc1ccccc1)Nc1nnc(CCSCCc2nnc(NC(=O)Cc3ccccc3)s2)s1 | 81.3% and 83.7% | 88.7% | 75.9% | 72.4% | 82.9% | 91.2% | 68.5% | 78.7% |
| CCCOC(=O)c1cc(O)c(O)c(O)c1 [Propyl gallate] | 96.2% and 91% | 94.7% | 81.8% | 99.1% | 97.6% | 106% | 98.2% | 97.5% |
| COc1ccc2cc([C@H](C)C(=O)O)ccc2c1 [Naproxen Sodium] | 99.4% and 104% | 96.2% | 101% | 97.2% | 98.6% | 102% | 105% | 98.7% |

| SMILES | cell viability (K562; SRSF2 genotype: SRSF2 P95H/wt) | cell viability (K562; SRSF2 genotype: SRSF2 wt/wt) | cell viability (MARIMO; SRSF2 genotype: SRSF2 P95H/wt) | cell viability (MARIMO; SRSF2 genotype: SRSF2 wt/wt) | cell viability (MOLM14; SRSF2 genotype: SRSF2 P95H/wt) | cell viability (MOLM14; SRSF2 genotype: SRSF2 wt/wt) | cell viability (OCI-AML2; SRSF2 genotype: P95H/wt) | cell viability (OCI-AML2; SRSF2 genotype: wt/wt) |
| --- | --- | --- | --- | --- | --- | --- | --- | --- |
| CCCCCCOC(=O)c1cc(=O)c(O)c2c(O)c(O)c(OC)cc2c1 | 14.8% and 16.8% | 46.8% | 45.2% | 45.2% | 61.5% | 58.9% | 19.8% | 42.4% |
| O=C(O)c1ccccc1C(=O)Nc1ccc(-c2ccccc2)cc1 [Kartogenin] | 106% and 113% | 103% | 105% | 107% | 106% | 105% | 105% | 97.9% |
| Fc1cc(-c2cccc3ncc(-c4cnn(C5CCNCC5)c4)nc23)cc(F)c1CN1CCOCC1 | 3.45% and 6.22% | 7.58% | 31.9% | 5.4% | 0.59% | 0.69% | 0.94% | 2.89% |
| COc1ccc(Oc2cc(C)c(-c3csc(NC(=O)c4ccncc4)n3)c(C)c2)cc1 | 43.7% and 37.3% | 36.9% | 37.8% | 37.6% | 42.4% | 25.9% | 47.8% | 32.2% |
| N#Cc1cnc(Nc2cc(NC[C@H]3CNCCO3)c(C(F)(F)F)cn2)cn1 | 19% and 24.2% | 13.3% | 44.5% | 54.4% | 16.4% | 10.3% | 14.5% | 14.1% |
| CC[C@@]1(O)C(=O)OCc2c1cc1n(c2=O)Cc2cc3cc(O)ccc3nc2-1 [10-Hydroxycamptothecin] | 8.49% and 21.1% | 9.32% | 4.98% | 3.83% | 0.7% | 0.58% | 0.54% | 1.46% |
| COC1(c2sc3c(N4CCOCC4)nc(-c4cnc(N)nc4)nc3c2C)COC1 | 40.8% and 45.4% | 40.3% | 47.9% | 38% | 26.3% | 24.1% | 4.68% | 16.4% |
| CC(C)[C@H](NC(=O)[C@H](CC(=O)O)NC(=O)[C@H](CCCCN)NC(=O)[C@@H](N)CCCN=C(N)N)C(=O)N[C@@H](Cc1ccc(O)cc1)C(=O)O [Thymopentin] | 92.2% and 89.2% | 87% | 86.4% | 94.6% | 95.8% | 91.6% | 77.9% | 89.5% |
| Cc1cccc(CN2CCN(C(c3ccccc3)c3ccc(Cl)cc3)CC2)c1 (stereo unspecified) [Meclizine dihydrochloride] | 87.7% and 94.2% | 91.5% | 92.2% | 105% | 86.2% | 91.2% | 86.4% | 83.2% |
| O=c1cc(-c2ccc(O[C@@H]3O[C@H](CO)[C@@H](O)[C@H](O)[C@H]3O)cc2)oc2cc(O)c([C@@H]3O[C@H](CO)[C@@H](O)[C@H](O)[C@H]3O[C@@H]3OC[C@H](O)[C@H](O)[C@H]3O)c(O)c12 [Vaccarin] | 97.3% and 93.7% | 94.2% | 99.2% | 96.3% | 92.3% | 100% | 91.1% | 96% |
| OC1OC[C@@H](O)[C@@H](O)[C@@H]1O (stereo partly drawn) [D(-)-Arabinose] | 111% and 100% | 118% | 110% | 109% | 100% | 111% | 116% | 117% |
| CCN(CC)C(=O)C1(c2ccccc2)CC1CN (stereo unspecified) [Milnacipran HCl] | 96.3% and 102% | 96.8% | 99.6% | 106% | 102% | 105% | 106% | 108% |
| CC1CCC2(O)C(C)(C)C3CCC2(C)C1C3 (stereo unspecified) [Patchouli alcohol] | 92.3% and 85.5% | 89.2% | 89.5% | 102% | 91.1% | 89.5% | 80.6% | 93% |
| CCn1cc(C(=O)O)c(=O)c2cc(F)c(N3CCNCC3)cc21 [Norfloxacin (Norxacin)] | 91.3% and 98.8% | 90.9% | 88.7% | 95.5% | 90.5% | 91.8% | 97.4% | 91.5% |
| CC(=O)OCC(=O)[C@@]12OC(C)(C)O[C@@H]1C[C@H]1[C@@H]3C[C@H](F)C4=CC(=O)C=C[C@]4(C)[C@@]3(F)[C@@H](O)C[C@@]12C [Fluocinonide (Vanos)] | 100% and 105% | 108% | 110% | 106% | 107% | 94.8% | 111% | 117% |
| O=C1CC(c2c[nH]c3ccc(F)cc23)C(=O)N1 (stereo unspecified) | 103% | 111% | 100% | 102% | 103% | 108% | 100% | 101% |
| COc1ccc(-c2coc3cc(O[C@@H]4O[C@H](CO)[C@@H](O)[C@H](O)[C@H]4O)ccc3c2=O)cc1O [Calycosin-7-O-beta-D-glucoside] | 95% and 99% | 98.5% | 93% | 105% | 112% | 110% | 97.1% | 106% |
| CC(C)=CCC[C@](C)(O)[C@H]1CC[C@]2(C)[C@@H]1[C@H](O)C[C@@H]1[C@@]3(C)CC[C@H](O)C(C)(C)[C@@H]3[C@@H](O)C[C@]12C [(20S)-Protopanaxatriol] | 90.2% and 89.5% | 101% | 96.1% | 105% | 106% | 106% | 107% | 101% |
